# Results as given in PubChem BioAssay AID1209 (Sanford-Burnham Center for Chemical Genomics, 2008).
# “And” between values parts separate entries of the source, which are not always exact repeats. Equal entries are not always repeated. Among all 190,000 compounds or so, about 810 (0.43%) were called active. Cut-off read from the data, not from the text of the source: active = inhibition above about 50%; inactive = the rest. Only a selection was taken, and actives are over-represented in it overall.
# Molecular target: Mannose-6-phosphate isomerase (Homo sapiens) (UniProt P34949)
# Sequence (P34949 whole entry, looked up): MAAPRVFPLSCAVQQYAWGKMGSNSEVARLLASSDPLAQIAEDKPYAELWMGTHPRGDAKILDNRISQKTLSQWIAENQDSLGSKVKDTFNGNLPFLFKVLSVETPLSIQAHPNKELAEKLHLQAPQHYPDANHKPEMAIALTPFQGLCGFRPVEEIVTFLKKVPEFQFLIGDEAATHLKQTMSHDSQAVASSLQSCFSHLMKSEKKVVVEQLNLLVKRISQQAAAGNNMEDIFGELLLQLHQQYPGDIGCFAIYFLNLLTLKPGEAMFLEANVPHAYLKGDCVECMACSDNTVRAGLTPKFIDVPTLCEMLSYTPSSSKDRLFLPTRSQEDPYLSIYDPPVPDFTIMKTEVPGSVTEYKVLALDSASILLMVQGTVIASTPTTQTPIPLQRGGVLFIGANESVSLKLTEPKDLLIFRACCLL
# Assay: inhibitors of human PMI, primary screen, biochemical, fluorescence intensity, coupled assay (AID 1209);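 note: plate controls were DMSO vehicle for no effect and wells lacking substrate for full effect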
# Settings: purified PMI enzyme, at 20 µM, stronger effect = higher value
row,SMILES,inhibition
1,O=C(CCc1nc2ccccc2[nH]c1=O)OCC(=O)c1ccc(Cl)cc1,2.3% (inactive)
2,C#CCNc1cc(-c2ccccc2)nc2ncnn12,-2.5% (inactive)
3,CCC(C)c1ccc(O)c(N)c1 (stereo not drawn),26.6% (inactive)
4,CC(C)(C)c1ccc(S(=O)(=O)O/N=C2/CCCCC2c2ccc([N+](=O)[O-])cc2[N+](=O)[O-])cc1 (stereo not drawn),7.7% (inactive)
5,Cc1cc(Oc2ccccc2)nc(SCC(N)=O)n1,-2% (inactive)
6,Cc1ccc(NC(=O)Nc2c(C)n(C)n(-c3ccccc3)c2=O)cc1C,-4% (inactive)
7,O=C(NNC(=S)Nc1ccc(Cl)cc1)c1cccs1,-1.6% (inactive)
8,CCCn1nc(C(=O)NC2CCCc3ccccc32)c2ccccc2c1=O (stereo not drawn),6.9% (inactive)
9,O=[N+]([O-])c1cc(CN2CCCC2)c2cccnc2c1O,5% (inactive)
10,COc1ccc(CC(=O)OCC(=O)NC(=O)NC(C)C)cc1,9% (inactive)
11,Cc1ccc2c(c1)cc(CN(Cc1ccco1)C(=O)COc1ccccc1)c1nnnn12,-0.9% (inactive)
12,COCCN=C1Sc2nc3ccc(C)cc3cc2CN1Cc1ccco1,-63.1% (inactive)
13,CCN(CC)c1ccc(C=Nc2ccc(C)cc2C)c(O)c1,-0.7% (inactive)
14,COC(=O)c1sc(=S)n(-c2cccc(Cl)c2)c1N,75.9% (active)
15,Cc1ccc(C(=O)Nc2ccccc2OC(F)F)cc1,-0.1% (inactive)
16,CCN(CC)C(=O)c1c(NC(=O)c2ccccc2)sc(C)c1C,-0.5% (inactive)
17,CC(=O)c1ccc(N(C(=O)c2ccco2)C(C(=O)NC2CCCC2)c2ccc(N3CCOCC3)cc2)cc1 (stereo not drawn),6.3% (inactive)
18,Cc1ccc(C(=O)c2c(C)oc3c2C(=O)C(=O)c2ccccc2-3)cc1,73.3% (active)
19,O=C(N/N=C/c1ccc(N2CCOCC2)o1)c1cccc([N+](=O)[O-])c1,79% (active)
20,Cc1cccc(NCCC(=O)c2ccc([N+](=O)[O-])cc2)c1C,76.2% (active)
21,O=C(CCCN1C(=O)/C(=C/c2ccccc2)SC1=S)Nc1cccc(O)c1,13% (inactive)
22,OCCCNC(=S)Nc1ccc2nc(-c3ccccn3)c(-c3ccccn3)nc2c1,56.9% (active)
23,COc1cc(-c2nnc(-c3cc(OC)c(OC)c(OC)c3)o2)cc(OC)c1OC,7.6% (inactive)
24,O=C(CNC(=O)c1ccc(S(=O)(=O)N2CCCC2)cc1)N/N=C/c1ccc(Cl)cc1Cl,9.4% (inactive)
25,Cc1c(C(=O)N/N=C/c2ccc(-c3ccccc3[N+](=O)[O-])o2)sc(N)c1C#N,55.1% (active)

row,SMILES,inhibition
1,COc1cc(/C=N/Nc2nc(C)nc3c2cnn3-c2ccccc2)ccc1O,6.9% (inactive)
2,c1cnc2c(c1)ccc1cccnc12,5.7% (inactive) and 24.3% (inactive)
3,c1ccc2c3c([nH]c2c1)-c1[nH]ncc1CC3,49% (inactive)
4,O=c1cc(O)nc(SCc2ccccc2)[nH]1,17.4% (inactive)
5,Fc1ccc(C2c3cccn3CCN2C(=S)Nc2cccc(Br)c2)cc1 (stereo not drawn),5.7% (inactive)
6,O=C(COC(=O)c1cccnc1Cl)Nc1ccccc1OC(F)F,-0.4% (inactive)
7,Cc1ccsc1/C=C1\CCc2ccccc2C1=O,25.2% (inactive)
8,COc1cccc(CNc2ccc(F)c(Cl)c2)c1OC,-0.3% (inactive)
9,O=c1[nH]c2cc3c(cc2cc1CN(CCCO)C(=S)NCc1ccco1)OCO3,11.2% (inactive)
10,Cc1ccc(C(=O)c2c[nH]cc2-c2ccccc2)cc1,-1% (inactive)
11,NNC(=O)c1sc2cc(C(F)(F)F)cnc2c1-c1cccnc1,3.5% (inactive)
12,Cc1ccn2c(=O)cc(C)nc2c1,4.8% (inactive)
13,COC(=O)CCC(=O)COc1ccc(OC)cc1C#N,1.1% (inactive)
14,CCCOC(=O)c1ccc(Nc2nc(C)cc(=O)[nH]2)cc1,1.7% (inactive)
15,O=C1c2ccccc2C(=O)N1CCSc1n[nH]c(=S)s1,-5.1% (inactive)
16,O=C(Nc1ccnc(-c2cccnc2)n1)c1ccc(F)cc1,5% (inactive)
17,C[C@@H]1O[C@@H](OC[C@H]2O[C@@H](Oc3c(-c4ccc(O)c(O)c4)oc4cc(O)cc(O)c4c3=O)[C@H](O)[C@@H](O)[C@@H]2O)[C@H](O)[C@H](O)[C@H]1O,50.3% (active)
18,Cc1ccc(C(=O)c2ccccc2C(=O)OCC(=O)NCC2CCCO2)cc1 (stereo not drawn),1.4% (inactive)
19,O=C(/C=C/c1ccccc1)Nc1cccc(S(=O)(=O)Nc2ccccc2F)c1,66.1% (active)
20,c1ccc2c(-c3nn[nH]n3)cccc2c1,-8.6% (inactive)
21,N#C/C(=C/c1ccc(CNS(=O)(=O)c2ccccc2)o1)C(=O)NCc1ccccc1,7.8% (inactive)
22,Fc1ccc2nc(N3CCCC3)sc2c1,8.5% (inactive)
23,C=CCNC(=S)NNC(=O)c1ccc(=O)n(Cc2ccccc2)c1,-1.4% (inactive)
24,O=C1CN(C(=O)CSc2nc(-c3ccccc3)cs2)c2ccccc2N1,-3.1% (inactive)
25,CC(=O)NC(CCS(C)(=O)=O)C(=O)Nc1ccccc1 (stereo not drawn),7.8% (inactive)

row,SMILES,inhibition
1,C#CCOCCOCCOCCNc1nc(N2CCN(C(=O)C([C@@H](C)CC)n3cc(C(N)Cc4ccc(O)cc4)nn3)CC2)nc(N2CCN(C(=O)[C@H](CCC(=O)O)n3cc(C(N)CC(C)C)nn3)CC2)n1 (stereo partly drawn),-18.6% (inactive)
2,Cc1ccc(S(=O)(=O)NC(N)=NCCc2ccc(Cl)cc2)cc1C,15.4% (inactive)
3,Cc1cc2nc3c(=O)n(C4CCCCC4)c(=O)[nH]c3nc2cc1N,51.7% (active)
4,CCC/C(O)=C1\C(=O)CC(c2ccccc2)CC1=NC(C)C(=O)O (stereo not drawn),-5.7% (inactive)
5,Cc1ccc(CC2CC(=O)N(C(Cc3ccccc3)C(=O)O)C2=O)cc1 (stereo not drawn),0.9% (inactive)
6,O=C(COC(=O)C(Cc1ccccc1)NC(=O)c1ccc(Cl)cc1)c1ccc(Cl)cc1 (stereo not drawn),111% (active)
7,Cc1n[nH]c(=S)n1/N=C/c1ccc(OCc2ccc(Cl)cc2)cc1,-6.8% (inactive)
8,O=C(NCc1ccncc1)c1ccc(N2CCCC2)c([N+](=O)[O-])c1,72.1% (active)
9,CC(C)=CC(=O)OCC(=O)Nc1ccc(Cl)cn1,7% (inactive)
10,CC(C(=O)Nc1ccccc1C(=O)O)n1c(C(F)(F)F)nc2ccccc21 (stereo not drawn),1.2% (inactive)
11,COC(=O)c1cc(O)c(O)c(O)c1,34% (inactive)
12,CC(=O)/C(N=Nc1c(C)n(C)n(-c2ccccc2)c1=O)=C(\C)O,-44.4% (inactive)
13,COc1cc2nc(CN(C)Cc3ccc(Cl)cc3)[nH]c(=O)c2cc1OC,5.6% (inactive)
14,S=C(Nc1cccc(Cl)c1)Nc1cccc2cnccc12,57.2% (active)
15,S=C(Nc1ccc2cn[nH]c2c1)Nc1ccc(Cl)cc1Cl,55.6% (active)
16,COc1ccc(N=C2C(=O)Nc3ccccc32)cc1,12.5% (inactive)
17,Cc1ccc(-c2nc(N)sc2C)cc1,-11% (inactive)
18,COc1c(Cl)cnn(-c2ccc(Cl)c(Cl)c2)c1=O,-2.9% (inactive)
19,COc1cc(/C=N/Nc2nc(N3CCCC3)nc(N3CCCC3)n2)ccc1O,7.9% (inactive)
20,CNCc1ccccc1Sc1cccc(O)c1,-7% (inactive)
21,S=C1NC2(CCCC2)Nc2ccccc21,-71.4% (inactive)
22,O=[N+]([O-])c1ccccc1-c1ccc(/C=N/n2cnnc2)o1,20.4% (inactive)
23,Cc1sc(NC(=O)c2ccccc2)c(C(=O)NCCN(C)C)c1C,-8.6% (inactive)
24,C=C(C)CSc1nnc2n(N)c(=O)c3ccccc3n12,-4.8% (inactive)
25,CC/C(C)=N\N=C\c1c(O)n(CC)c2cc(C3=NNC(=O)CC3)ccc12,-47.5% (inactive)

row,SMILES,inhibition
1,Cc1ccc(C(=O)CSc2nsc(C)c2C#N)cc1,7.2% (inactive)
2,CCOC(=O)C1CCCN(Cc2cc(=O)oc3cc(C)ccc23)C1 (stereo not drawn),-10.2% (inactive)
3,COc1ccc(C2CC2/C(C)=N/OC(=O)c2ccc(F)cc2)cc1 (stereo not drawn),73.5% (active)
4,c1ccc(CC2CCN(Cc3nc(-c4ccccc4)no3)CC2)cc1,16.3% (inactive)
5,CN1CCc2nc(SCC(=O)Nc3cccc(F)c3)c(C#N)c(-c3cccs3)c2C1,35% (inactive)
6,CCn1c(=Nc2ccc(N3CCOCC3)cc2)ccc2ccccc21,6% (inactive)
7,CCOC(=O)C(=O)Nc1sc(C(=O)N2CCOCC2)c(C)c1C#N,2.7% (inactive)
8,CCN(CC)c1ccc2ccc(=O)oc2c1,2.1% (inactive)
9,CC(=O)NC1=NN(C(C)=O)C(c2ccccc2)S1 (stereo not drawn),10.4% (inactive)
10,O=C(c1cn[nH]c1)c1cc(F)ccc1O,12.2% (inactive)
11,c1ccc2[nH]c(SCCN3CCOCC3)nc2c1,-3.1% (inactive)
12,COc1ccc(OC)c(C(=O)COC(=O)c2cc(C)oc2C)c1,-24.4% (inactive)
13,COc1ccc(NC(C)=O)cc1NC(C)C(=O)Nc1ccc(F)c(F)c1F (stereo not drawn),13.6% (inactive)
14,CCC(C)/C(C)=N/NC(=O)c1ccc(COc2ccc(Cl)c(C)c2)cc1 (stereo not drawn),13.9% (inactive)
15,CC(C(=O)Nc1nc2ccccc2s1)n1cc([N+](=O)[O-])cn1 (stereo not drawn),11.5% (inactive)
16,Cc1ccc(-c2cn3c(n2)SCC3)cc1,-3.8% (inactive)
17,C/C(=C\C(=O)c1cccnc1)Nc1ccc(C(=O)O)cc1,81% (active)
18,COc1cccc(CNC(=O)C(c2ccc(Cl)cc2)C(C)C)c1 (stereo not drawn),10.2% (inactive)
19,O=C(CCCCCC(=O)N(CCO)CCO)N(CCO)CCO,-2.9% (inactive)
20,Cc1ccc(-n2c(N)c(C(=O)N3CCCCC3)sc2=S)cc1,22.6% (inactive)
21,O=C(Cc1csc(N2CCOCC2)n1)N/N=C/c1ccc(O)c(O)c1O,83.3% (active)
22,O=[N+]([O-])c1nn(-c2ccc3c(c2)OCCO3)n(O)c1=NC1CCCCC1,6% (inactive)
23,CCOC(=O)C1=C(C)N(C)C(=O)NC1c1cc2c(cc1[N+](=O)[O-])OCO2 (stereo not drawn),35.3% (inactive)
